A short description of experiment [1]: BET inhibitor-based combinations targeting novel dependencies in MECOM-rearranged (r) AML: SET-2 cell line (AID 2202231). Also: nearly all actives have a fitted effect of over 35% in size.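 As to viability: plate controls were DMSO treated cells for no effect and wells without cells for full effect.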 Conditions: SET-2 AML cells viability, CellTiter-Glo luminescence, 48 h; viability: stronger effect = lower value, concentration not given here. In outline: (§1)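 Here, 11-point titrations of each agent were applied to 500 seeded cells and incubated 48 hr; CellTiter-Glo signal, scaled against DMSO and empty wells, was integrated as AUC, then Z-scored within the individual line.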

Experiment [2] can be described thus: BET inhibitor-based combinations targeting novel dependencies in MECOM-rearranged (r) AML: HNT-34 cell line (AID 2202234). Also: nearly all actives have a fitted effect of over 35% in size. The gist of the method:
(§2)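 Normalized to DMSO and empty-well controls, the luminescence data from CellTiter-Glo after 48 hr drug exposure were fitted across 11 concentrations. Reported metrics are area under the dose-response curve and its Z-transformed form.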

Experiment [3] can be described thus: BET inhibitor-based combinations targeting novel dependencies in MECOM-rearranged (r) AML: UCSD-AML1 cell line (AID 2202235). Also: nearly all actives have a fitted effect of over 40% in size. The gist of the method:
as §2

Experiment [4] can be described thus: BET inhibitor-based combinations targeting novel dependencies in MECOM-rearranged (r) AML: AML-191 cell line (AID 2202236; also: nearly all actives have a fitted effect of over 35% in size). The gist of the method: as §1
Experiment [5] can be described thus: BET inhibitor-based combinations targeting novel dependencies in MECOM-rearranged (r) AML: AML-194 cell line (AID 2202237; also: nearly all actives have a fitted effect of over 40% in size). In outline:
as §1

Experiment [6] is described as follows: BET inhibitor-based combinations targeting novel dependencies in MECOM-rearranged (r) AML: OCI-AML3 cell line (AID 2202232). Also: nearly all actives have a fitted effect of over 35% in size. The conditions noted are these: Potency: OCI-AML3 viability. In outline: as §1
The nature of experiment [7]: BET inhibitor-based combinations targeting novel dependencies in MECOM-rearranged (r) AML: MV-4-11 cell line (AID 2202233). Also: nearly all actives have a fitted effect of over 45% in size. The gist of the method: as §2

Records with an inconclusive call do not appear. Values without a mark were called inactive. The source made the active and inactive calls. Calls follow the shape of the dose curve; as a rule, active = well fitted curve in the direction sought with a large enough effect; inconclusive = small, poorly fitted or top-dose-only effect, or another doubt; inactive = no such curve, though single readings can be large; an effect the other way counts as inactive or inconclusive.
Potency is read from the fitted curve at half-maximal effect.

Turning to `C=C1CCC[C@]2(C)C=C3OC(=O)C(C)=C3C[C@@H]12`, in experiment [1], the viability is 112%. Further, the Potency entry in experiment [2], in experiment [3], in experiment [4] and in experiment [5] was “inactive” throughout.
Take `CONC(=O)Nc1ccc(-c2sc3c(c2CN(C)Cc2ccccc2)c(=O)n(-c2ccccc2)c(=O)n3Cc2c(F)cccc2F)cc1`: in experiment [1], the viability was 104%. The Potency result in experiment [4] was “inactive”.
In the case of `CC(C)(C)S(=O)(=O)c1ccc2nccc(Nc3n[nH]c4ccc(F)cc34)c2c1`, in experiment [1], the viability was 104%. In addition, the Potency entry in experiment [2] and in experiment [5] was “inactive” throughout. Besides, the Potency in experiment [4] was 10.5 µM (active).
`Cc1ccc(NC(=O)c2cccc(C(C)(C)C#N)c2)cc1Nc1ccc2ncn(C)c(=O)c2c1`: in experiment [6], the Potency was 0.0742 µM (active).
As to `COc1cccc2c1C(=O)c1c(O)c3c(c(O)c1C2=O)C[C@@](O)(C(C)=O)C[C@@H]3O[C@H]1C[C@H](N)[C@H](O)[C@H](C)O1`, the Potency in experiment [1] was 0.59 µM (active); in experiment [4] it was 0.186 µM (active).
As to `CC1Oc2cc(cnc2N)-c2c(nn(C)c2C#N)CN(C)C(=O)c2ccc(F)cc21` (stereo unspecified), the viability in experiment [1] was 105%. Besides, the Potency in experiment [3] was 20.9 µM (active).
On to `CC(=O)C1CCC2C3CCC4=CC(=O)CCC4(C)C3CCC12C` (stereo unspecified), for which, in experiment [1], the Potency is 18.6 µM (active). Besides, the Potency entry in experiment [3] was “inactive”.
Regarding `CC[C@H]1OC(=O)[C@H](C)[C@@H](O[C@H]2C[C@@](C)(OC)[C@@H](O)[C@H](C)O2)[C@H](C)[C@@H](O[C@@H]2O[C@H](C)C[C@H](N(C)C)[C@H]2O)[C@](C)(O)C[C@@H](C)CN(C)[C@H](C)[C@@H](O)[C@]1(C)O`, the Potency in experiment [1] is 0.468 µM (active). Further, the Potency result in experiment [5] is “inactive”.
Regarding `Cc1cc(Nc2ncnc3ccc(NC4=NC(C)(C)CO4)cc23)ccc1Oc1ccn2ncnc2c1`, in experiment [1], the Potency was 20.9 µM (active). In experiment [3], the Potency result was “inactive”.
`CCOc1ccc(Cc2cc([C@@H]3O[C@H](CO)[C@@H](O)[C@H](O)[C@H]3O)ccc2Cl)cc1`: the viability in experiment [1] was 95%. For the same compound, the Potency result in experiment [2] and in experiment [5] was “inactive” in each case.
For `COC[C@@H](c1ccc(C(F)(F)F)cc1)N1CCN(C2(C)CCN(C(=O)c3c(C)ncnc3C)CC2)C[C@@H]1C`, the viability in experiment [1] was 111%. Further, the Potency result in experiment [3], in experiment [4] and in experiment [5] was “inactive” in each case.
As for `COc1ccc(S(=O)(=O)NCc2ccc(C(=O)NCCc3ccc(Cl)cn3)cc2)cc1`, in experiment [1], the viability is 98%. The Potency result in experiment [2], in experiment [4] and in experiment [5] was “inactive” throughout.
Consider `COC(=O)[C@H]1[C@@H](O)[C@@]2(O)c3c(OC)cc(O[C@@H]4O[C@@H]([C@@H](O)CO)CO[C@H]4OC)cc3O[C@@]2(c2ccc(OC)cc2)[C@@H]1c1ccccc1`, for which the viability in experiment [1] is 77.8%. In experiment [4], the Potency result is “inactive”.
On to `[2H]C([2H])([2H])C(O)([C@@H](C)/C=C/[C@@H](C)[C@H]1CC[C@H]2/C(=C/C=C3C[C@@H](O)C[C@H](O)C3)CCC[C@]12C)C([2H])([2H])[2H]`, for which the viability in experiment [1] is 79.5%. For the same compound, the Potency in experiment [4] is 14.8 µM (active).
As for `CCc1ccc2nc(Nc3cc(Cc4ccccc4)nc(NC4CCC(O)CC4)n3)sc2c1` (stereo unspecified), the Potency in experiment [6] and in experiment [7] was 18.6 µM (active) throughout.
On to `O=C1NC(=O)[C@@H](c2cn3c4c(cccc24)CCC3)[C@@H]1c1c[nH]c2ccccc12`, for which the Potency in experiment [1] was 1.32 µM (active); in experiment [2], 0.934 µM (active); in experiment [4] it was 0.934 µM (active); in experiment [5], 0.934 µM (active).
In the case of `CO[C@H]1/C=C/O[C@@]2(C)Oc3c(C)c(O)c4c(O)c(c(/C=N/N5CCN(C)CC5)c(O)c4c3C2=O)NC(=O)/C(C)=C\C=C\[C@H](C)[C@H](O)[C@@H](C)[C@@H](O)[C@@H](C)[C@H](OC(C)=O)[C@@H]1C`, in experiment [1], the viability was 90.8%. The Potency entry in experiment [3] and in experiment [5] was “inactive” each time.
As for `COC(=O)N(CC(=O)O)Cc1cccc(OCc2nc(-c3ccc(Cl)cc3)oc2C)c1`, the viability in experiment [1] was 89%. Besides, the Potency result in experiment [3], in experiment [4] and in experiment [5] was “inactive” in each case.
Turning to `CN(C)C[C@@H]1CCn2cc(c3ccccc32)C2=C(C(=O)NC2=O)c2cn(c3ccccc23)CCO1`, the Potency in experiment [1] is 8.33 µM (active); in experiment [4], 7.42 µM (active); in experiment [5], 5.9 µM (active).
As for `O=C(Nc1ccccc1)Nc1ccc(-c2ccc(C(=O)[C@@H]3CCC[C@H]3C(=O)O)cc2)cc1`, in experiment [1], the viability is 105%. Moreover, the Potency entry in experiment [2], in experiment [4] and in experiment [5] was “inactive” throughout.
With `CC/C(=C(/CC)c1ccc(O)cc1)c1ccc(O)cc1`, the Potency in experiment [1] was 20.9 µM (active). Further, the Potency entry in experiment [3] is “inactive”.
With `C=C1/C(=C\C=C2/CCC[C@]3(C)[C@@H]([C@H](C)CCCC(C)(C)O)CC[C@@H]23)C[C@@H](O)C[C@@H]1O`, in experiment [1], the viability was 99.5%. Also, in experiment [5], the Potency was 23.5 µM (active).
On to `CN(C)CCN(C)C(=O)c1ccc(NC(=O)Nc2ccc(-c3nc(N4CCOCC4)c4ccn(CC(F)(F)F)c4n3)cc2)cc1`, for which, in experiment [6], the Potency was 0.934 µM (active).
As for `Nc1nc(OC(c2ccc(-c3cccc(F)c3)cc2)C(F)(F)F)cc(-c2ccc(C[C@H](N)C(=O)O)cc2)n1` (stereo partly specified), the viability in experiment [1] is 120%. Further, the Potency result in experiment [3], in experiment [4] and in experiment [5] was “inactive” throughout.

Source of the values: PubChem BioAssay (NCATS).
